Reference: PubChem BioAssay (NCI)
Where “and” joins values, the source holds several entries; their conditions need not be identical. Identical values can stand only once. The panel holds about 79,000 compounds, 15% with a hit somewhere; the sample as a whole holds those more often. Unmarked numbers belong to inactive results. Calls of active or inactive are those of the source. Rule as the data show it: active = growth inhibition above about 70%; inactive = the rest.

Experiment: NCI Yeast Anticancer Drug Screen. Data for the rad50 strain (AID 155);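 also: 0% = growth of vehicle-only cultures of the same strain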
Settings: S. cerevisiae rad50 strain growth inhibition, active compounds read high; at 50.0 µM unless noted
In short: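 Compounds were tested on a yeast strain with an engineered DNA damage repair alteration; the reported value is growth inhibition normalised to vehicle treatment.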

**Q.** Which growth inhibition does the source give for `O=C(C1=CCCCC1)c1ccc(-c2ccccc2)cc1` here?
**A.** Its growth inhibition is -4.25%.

**Q.** For `COc1ccc(C=O)c(Cl)c1OC`, which growth inhibition is on record?
**A.** Its growth inhibition is 26.8%.

**Q.** With `CS(=O)(=O)OCC1OC(n2ncc(=O)[nH]c2=O)C(O)C1O` (stereo not given) as the compound, how does the growth inhibition read?
**A.** Its growth inhibition is 6.9%.

**Q.** Which growth inhibition does the source give for `Cc1ccc(C(C)C)c(Oc2cc(C)ccc2C(C)C)c1` here?
**A.** The growth inhibition was -17.9%.

**Q.** With `CC(C)(C)C1CCC2c3c([nH]c4ccccc34)C3C(=O)N(c4cc(Br)cc(Br)c4)C(=O)C3C2C1` (stereo not given) as the compound, how does the growth inhibition read?
**A.** The growth inhibition was 14.3%.

**Q.** With `O=C(O)CCCn1nnc2c(=O)[nH][nH]c(=O)c21` as the compound, how does the growth inhibition read?
**A.** Its growth inhibition is 7.3%.

**Q.** For `Cc1cc(NC(=O)C(=O)Cc2nc3ccccc3s2)ccc1Cl`, which growth inhibition is on record?
**A.** Its growth inhibition is 25.9%.

**Q.** For `O=c1/c(=C/c2ccccc2[N+](=O)[O-])sc2nc3ccccc3n12`, which growth inhibition is on record?
**A.** The growth inhibition was -16.6%.

**Q.** Which growth inhibition does the source give for `O=P(CSCCO)(c1ccccc1)c1ccccc1` here?
**A.** Its growth inhibition is -23.6%.

**Q.** Which growth inhibition does the source give for `COc1cccc(/C=C/c2cnc3ccccc3n2)c1OC` here?
**A.** Its growth inhibition is -1.25%.

**Q.** For `Cc1cccc(C(=O)NNC(=O)C(=O)NNC(=O)c2cccc(C)c2)c1`, which growth inhibition is on record?
**A.** The growth inhibition was 3.6%.

**Q.** For `CN=Nc1c(O)[nH]c2ccc(C)cc12`, which growth inhibition is on record?
**A.** Its growth inhibition is -5.25%.

**Q.** Which growth inhibition does the source give for `CCOC(=O)c1cn[nH]c1C` here?
**A.** The growth inhibition was 1.35%.

**Q.** With `[N-]=[N+]=Nc1c2c(nc3ccccc13)CCCC2` as the compound, how does the growth inhibition read?
**A.** Its growth inhibition is -38.1%.

**Q.** For `NC(=O)c1ccc(-c2csc(=S)[nH]2)s1`, which growth inhibition is on record?
**A.** The growth inhibition was -1.9%.

**Q.** With `Nn1nnc2ccccc21` as the compound, how does the growth inhibition read?
**A.** The growth inhibition was 26.8%.

**Q.** For `Cn1c2ccccc2c(=O)c2[nH]c3ccccc3c21`, which growth inhibition is on record?
**A.** The growth inhibition was 77.1% (active).

**Q.** With `CCCCCCCCCCCCCCCCCC(=O)N1CCN(C(=O)CCCCCCCCCCCCCCCCC)C1` as the compound, how does the growth inhibition read?
**A.** The growth inhibition was 30.4%.

**Q.** Which growth inhibition does the source give for `CN1C(=O)n2c(nc3ccccc32)C(Cl)(Cl)C1=O` here?
**A.** Its growth inhibition is 13.8%.

**Q.** With `CCOC(=O)c1c(C)cc(=O)oc1C` as the compound, how does the growth inhibition read?
**A.** The growth inhibition was -8.65% and 3.95%.

**Q.** Which growth inhibition does the source give for `CC(=O)COC(=O)c1ccccc1` here?
**A.** Its growth inhibition is 32.1%.

**Q.** With `Cc1cc2ccccc2c(N=Cc2cc(Br)cc(Br)c2O)c1C#N` as the compound, how does the growth inhibition read?
**A.** Its growth inhibition is 59.8%.

**Q.** With `CC1CCCC(CC(=O)O)(CC(=O)O)C1` (stereo not given) as the compound, how does the growth inhibition read?
**A.** Its growth inhibition is -14.1%.

**Q.** For `c1ccc2c(c1)C(=NCCCN1CCCCCCC1)c1cccn1-2`, which growth inhibition is on record?
**A.** The growth inhibition was 23.5%.

**Q.** Which growth inhibition does the source give for `[CH3][Sn]([CH3])([S]P(=S)(c1ccccc1)c1ccccc1)[S]P(=S)(c1ccccc1)c1ccccc1` here?
**A.** Its growth inhibition is 25.1%.

**Q.** With `Cc1ccc(Nc2nc(N)nc3c2ncn3C2OC(CO)C(O)C2O)cc1` (stereo not given) as the compound, how does the growth inhibition read?
**A.** The growth inhibition was 25.8%.

**Q.** For `CCOc1ccc(N=Nc2c(O)n(-c3ccc(Cl)cc3)c(=S)n(-c3ccccc3)c2=O)cc1`, which growth inhibition is on record?
**A.** Its growth inhibition is -15.2%.

**Q.** With `Oc1cccnc1Cl` as the compound, how does the growth inhibition read?
**A.** Its growth inhibition is 12.9%.

**Q.** Which growth inhibition does the source give for `CCCNCCC` here?
**A.** Its growth inhibition is 2.1%.

**Q.** With `COC(=O)CC1(C(=O)OC)NC(=O)c2cc(OC)c(Cl)cc2N1` (stereo not given) as the compound, how does the growth inhibition read?
**A.** The growth inhibition was -4.2%.

**Q.** For `COc1cc(OC)c(-c2cc(=O)c3c(OC)c(OC)c(OC)c(OC)c3o2)cc1OC`, which growth inhibition is on record?
**A.** Its growth inhibition is -2.95%.

**Q.** For `OC1(c2cccnc2)c2ccccc2Oc2ccccc21`, which growth inhibition is on record?
**A.** Its growth inhibition is -11.8%.

**Q.** With `CCCCCP(=O)(O)O.[Cu+2]` as the compound, how does the growth inhibition read?
**A.** The growth inhibition was -41.4%.

**Q.** For `N#CCNC(=O)Cc1ccccc1`, which growth inhibition is on record?
**A.** The growth inhibition was 10.2%.

**Q.** Which growth inhibition does the source give for `CC1=C(C(=O)CC(=O)C(=O)Nc2ccc(Cl)cc2C)Sc2ccccc2N1` here?
**A.** Its growth inhibition is -4.7%.

**Q.** With `CC(C)(C)OC(=O)NCC(=O)OC/C=C/c1ccccc1` as the compound, how does the growth inhibition read?
**A.** Its growth inhibition is -2.7%.

**Q.** With `COC(=O)/C=C/c1cccnc1` as the compound, how does the growth inhibition read?
**A.** The growth inhibition was -16.4%.

**Q.** Which growth inhibition does the source give for `O=C1C=CC(=O)N1c1ccnc(N2C(=O)C=CC2=O)c1` here?
**A.** Its growth inhibition is 21.4%.

**Q.** With `CCCCCCCCCCCC` as the compound, how does the growth inhibition read?
**A.** Its growth inhibition is -33.9%.

**Q.** With `CC1=CC(=O)[C@@H](O)[C@@]2(C)C1C[C@H]1OC(=O)[C@H](C/C=C(/C)C(C)C)[C@H]3C(C)C(O)C4(O)OC[C@@]31C42` (stereo not given in full) as the compound, how does the growth inhibition read?
**A.** The growth inhibition was 76.8% (active).
